# IL-1B inflam inh – qHTS for Inhibitors of Inflammasome Signaling: IL-1-beta AlphaLISA Primary Screen | THP-1 LPS/ATP IL-1B secretion, AlphaLISA, 16 h; stronger effect = lower value | activity change, % at 57.5 µM | 360,000 tested, 4.7% active | AID 743279, 2014; in the data active = activity change below about -50%; inconclusive = mostly about -30% to -49%
#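 THP-1 cells pretreated 1 hr with compounds (up to 57.5 uM final), then stimulated with LPS (250 ng/mL final) plus ATP (1.25 mM final); secreted IL-1B measured by AlphaLISA after 16 hr, decreased signal indicating inhibition.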
# HT1080 IDH1KD tx – qHTS for induction of synthetic lethality in tumor cells producing 2HG: qHTS for the HT-1080-IDH1KD cell line. HT-1080 IDH1 knockdown viability, ATP luminescence, 48 h. 360,000 tested, 2% active. Potency, µM (highest dose often 46.1 µM), for inactives: top-dose activity, negative = toxicity, usual class: cytotoxic;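 note: potency is the fitted concentration of half-maximal effect; 0% = DMSO wells and -100% = cell-free medium wells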
#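 Assay cells: HT-1080 with IDH1 knockdown, 750 per well, RPMI/5% FBS. Exposure: 48 h at 37 °C following 2 h pre-incubation. Read: CellTiter-Glo luminescence; fitted concentration-response, curve class assigned.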
# 12-LOX inh – Primary qHTS assay for inhibitors of human arachidonate 12S-lipoxygenase (ALOX12): Round 2; 580,000 tested, 1.1% active; Potency, µM (highest dose often 108 µM), for inactives: at the highest dose activity change, negative = inhibition, hits mostly inhibitors; purified 12hLO, xylenol orange hydroperoxide absorbance; Polyunsaturated fatty acid lipoxygenase ALOX12 (Homo sapiens), P18054; AID 1671190, 2021; note: potency is the fitted concentration of half-maximal effect
# Target sequence (P18054 whole entry, looked up): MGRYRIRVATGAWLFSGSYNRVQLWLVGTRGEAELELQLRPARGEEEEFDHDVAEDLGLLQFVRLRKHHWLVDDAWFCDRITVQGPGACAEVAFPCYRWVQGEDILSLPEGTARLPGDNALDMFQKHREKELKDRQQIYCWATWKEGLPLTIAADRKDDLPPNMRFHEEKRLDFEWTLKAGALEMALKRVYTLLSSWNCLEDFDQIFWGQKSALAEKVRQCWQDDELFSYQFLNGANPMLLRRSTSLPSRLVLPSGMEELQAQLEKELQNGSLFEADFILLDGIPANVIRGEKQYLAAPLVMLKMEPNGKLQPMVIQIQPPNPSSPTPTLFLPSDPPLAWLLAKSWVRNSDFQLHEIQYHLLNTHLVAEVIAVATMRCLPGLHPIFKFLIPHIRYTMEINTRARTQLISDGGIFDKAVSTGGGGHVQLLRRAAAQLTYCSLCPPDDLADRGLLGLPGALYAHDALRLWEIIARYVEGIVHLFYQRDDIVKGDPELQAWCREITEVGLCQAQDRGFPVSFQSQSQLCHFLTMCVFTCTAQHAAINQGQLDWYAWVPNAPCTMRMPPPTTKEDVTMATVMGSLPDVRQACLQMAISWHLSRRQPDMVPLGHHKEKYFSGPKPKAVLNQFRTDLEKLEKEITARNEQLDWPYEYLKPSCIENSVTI
#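 Purified human 12hLO (150 nM final) in 25 mM Hepes, 0.01% Triton X-100, pH 7.0 was preincubated 15 min at room temperature with compound. Then 40 uM arachidonic acid was added, 30 min. Hydroperoxide was read by Fe-XO absorbance ratio 573/405 nm.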
# HT1080NT lethal – qHTS for induction of synthetic lethality in tumor cells producing 2HG: qHTS for the HT-1080-NT fibrosarcoma cell line; AID 686970, 2013; HT-1080-NT fibrosarcoma viability, CellTiter-Glo ATP luminescence, 48 h; Potency, µM (doses to about 46.1 µM), without a hit: at the highest dose activity, negative = less viability, most hits filed as cytotoxic; 360,000 tested, 1.6% active;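 note: NT is the 2HG producing partner of a matched IDH1 knockdown line; potency is the fitted concentration of half-maximal effect; 0% = DMSO-treated cells and -100% = media-only wells without cells; nearly all actives have a fitted effect of over 55% in size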
#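 Viability of the 2HG-overproducing fibrosarcoma line after 48 hours of compound exposure at 37 degrees C was determined by luminescence with CellTiter-Glo, and concentration-effect curves were then fitted and categorized.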
# DT40 TDP1 CPT – qHTS for Inhibitors of human tyrosyl-DNA phosphodiesterase 1 (TDP1): qHTS in cells in presence of CPT; chicken DT40 Tdp1-/-;hTDP1 cells + 20 nM CPT, ATP luminescence, 48 h; Potency, µM (top dose mostly 46.2 µM), inactives show top-dose activity change, negative = growth inhibition, usual class: inhibitors; 420,000 tested, 12% active; AID 686979, 2013; note: potency is the fitted concentration of half-maximal effect; nearly all actives have a fitted effect of over 55% in size
#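 Chicken DT40 Tdp1-/- cells complemented with human TDP1, 400 cells/well, exposed to compounds plus 20 nM camptothecin for at least 48 h at 37 C; viability read as ATP content by CellTiter-Glo luminescence.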
# TDP1 cell noCPT – qHTS for Inhibitors of human tyrosyl-DNA phosphodiesterase 1 (TDP1): qHTS in cells in absence of CPT; DT40 Tdp1-/- hTDP1 cells, no CPT, ATP luminescence, 48 h; Potency, µM (doses to about 46.2 µM), without a hit: top-dose activity change, negative = growth inhibition, most hits filed as inhibitors; 420,000 tested, 15% active; AID 686978, 2013; note: potency is the fitted concentration of half-maximal effect; nearly all actives have a fitted effect of over 55% in size
#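 Chicken DT40 Tdp1-/- cells stably complemented with human TDP1 were seeded at 400 cells/well with DMSO in place of 20 nM camptothecin. After compound pinning, cells grew at least 48 hr at 37 °C; viability read by CellTiter-Glo luminescence.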
# Active calls of the source: *; ? = inconclusive; · = not tested or not shown; [ ] = dose if it differs, or a comment. Shown is part of a subset that was picked to be rich in hits. Unless noted, calls come from the whole dose curve; as a rule, active = well fitted curve in the direction sought with a large enough effect; inconclusive = small, poorly fitted or top-dose-only effect, or another doubt; inactive = no such curve, though single readings can be large; an effect the other way counts as inactive or inconclusive. Unless noted, % is set by controls: 0 for no effect and ±100 for the full control effect.
SMILES,IL-1B inflam inh,HT1080 IDH1KD tx,12-LOX inh,HT1080NT lethal,DT40 TDP1 CPT,TDP1 cell noCPT
Cn1cnnc1SCC(=O)Nc1ccc2nc(SCc3cccc4ccccc34)sc2c1,-16,-23%,127%,-19%,23µM*,?
Fc1ccc(Nc2nc(NCc3ccco3)c3ccccc3n2)cc1,-102*,-18%,40%,?,9.2µM*,6.5µM*
O=C(NC(NC(=S)Nc1cccc(C(=O)O)c1)C(Cl)(Cl)Cl)OCc1ccccc1 (centres undefined),5,10%,0%,24%,14%,-2%
COc1ccc2c(c1)C[C@]1(C)c3ccccc3C(=O)N(Cc3ccccc3)[C@H]21,-12,?,-27%,-24%,16µM*,6.3µM*
CN1CCCN(C(=O)c2ccncc2)c2ccccc21,·,·,20%,·,·,·
CN(C)c1ccc(C(C(=O)NCc2ccccc2)N(Cc2cccnc2)C(=O)c2snc(C(N)=O)c2N)cc1 (centres undefined),-19,-27%,-15%,-12%,21µM*,16µM*
COc1ccc(-c2nc3cc(C(C)C)ccc3o2)cc1NC(=O)COc1ccc(C)cc1C,·,·,6%,·,6.5µM*,?
Cc1ccc2oc(=O)c3cc(C(=O)NCCCN4CC(C)CC(C)C4)sc3c2c1 (centres undefined),-83*,16%,19%,3%,?,?
CCOC(=O)c1ccc(N2C(=O)c3n[nH]c(C)c3C2c2ccccn2)cc1 (centres undefined),-6,-3%,-18%,-4%,-25%,-29%
Cc1cc(C)cc(NC(=O)C2CCN(c3ncnc4c3sc3ncccc34)CC2)c1,·,·,-5%,·,·,·
O=C(NCC1CC1)C1Cc2c(-c3ccc(Cl)cc3)ccnc2O1 (centres undefined),-21,-20%,-18%,-17%,?,?
Cc1ccc(C(=O)c2cn(Cc3ccccc3C)c3nc(C)ccc3c2=O)cc1,·,·,-20%,·,21µM*,21µM*
Cc1ccccc1C(=O)N1CCC2(C1)C(=O)N(C)c1ccccc12 (centres undefined),·,·,18%,·,·,·
Cc1cccc(NS(=O)(=O)c2ccc(Cl)c(C(=O)Nc3ccccc3C)c2)c1,·,·,0%,·,?,15µM*
CCN(CC)CCN(CC(=O)Nc1c(C)cc(C)cc1C)C(=O)c1ccccc1,-68*,-3%,0%,-5%,-16%,3%
O=C(OCc1ccccc1)N1CCC2CC1c1cc(-c3ccccc3)ccc12 (centres undefined),2,5%,-25%,0%,?,23µM*
COc1ccc(C(=O)N2CC[C@H](CO)[C@H](NC(=O)C3CC3)C2)cn1,·,·,31%,·,·,·
O=C(c1ccc(N2CCCCC2)c([N+](=O)[O-])c1)N1CCN(c2ccccn2)CC1,-7,1%,14%,7%,-28%,?
O=C(c1ccccc1OCC1CCCN(C(=O)c2n[nH]c3ccccc23)C1)N1CCOCC1 (centres undefined),·,·,15%,·,·,·
Cc1cccc(C(=O)N(CCc2ccccc2)Cc2ccccc2)c1[N+](=O)[O-],0,?,133%,?,10µM*,7.3µM*
CC(=O)N1Cc2ccccc2CC2(CCCN(CC3CCCCC3)C2)C1 (centres undefined),·,·,7%[6.33 µM],·,·,·
COc1cccc(-c2cnc3c(NC=O)cc(-c4cccc(NC(C)=O)c4)cn23)c1,143,?,-11%,?,18µM*,21µM*
Cc1cccc(CN2CCN(Cc3nc(-c4cccs4)oc3C)CC2CCO)n1 (centres undefined),·,·,30%,·,·,·
CCOC(=O)C1=C(CNCCc2ccc(Cl)cc2)NC(=O)NC1c1ccc2c(c1)OCO2 (centres undefined),?,?,0%,?,?,?
C[C@@H]1CC=C[C@H]2[C@H]1C(=O)N(Cc1ccccc1)[C@H]2c1ccc(C(F)(F)F)cc1,14,-11%,0%,-20%,?,21µM*
SMILES,IL-1B inflam inh,HT1080 IDH1KD tx,12-LOX inh,HT1080NT lethal,DT40 TDP1 CPT,TDP1 cell noCPT
CCOc1ccccc1NC(=S)Nc1ccccc1F,38,14%,?,15%,-7%,-9%
Cc1ccc(NC(=O)C(Sc2ccc(S(=O)(=O)N3CCOCC3)cn2)c2ccccc2)cc1 (centres undefined),·,·,-17%,·,·,·
Cc1onc(-c2ccccc2)c1C(=O)N/N=C/c1cccc(O)c1,30,2%,-16%,0%,-17%,?
CN(C)CCn1c(=O)n(Cc2ccccc2)c(=O)c2c3c(sc21)CCCCC3,-64*,?,?,?,-7%,?
CC(=O)C1=C(C)N(c2ccccc2)C(=O)C1(NS(=O)(=O)c1ccc(N)cc1)C(F)(F)F (centres undefined),18,1%,-3%,-2%,14%,-5%
CC1CCCN(C(=O)c2nn(C)c3c2CSc2ccccc2-3)C1 (centres undefined),-8,8%,?,22%,-17%,-1%
CSC(SC)=C(C#N)C(=O)c1ccccc1,-89*,21µM*,0%,?,2.1µM*,2.6µM*
COc1cc([C@H]2OC[C@H]3[C@@H]2CO[C@H]3c2ccc(O)c(OC)c2)ccc1O,36,7%,-1%,12%,6%,-19%
COc1ccc(CNC(=O)c2ccc(Cl)c(S(=O)(=O)N3CCOCC3)c2)cc1OC,7,-13%,·,-13%,9.2µM*,7.3µM*
CC[C@H]1c2[nH]c3ccccc3c2C[C@@H]2C(=O)N(c3ccc(F)cc3)C(=O)N21,10,-10%,-6%,-1%,16µM*,?
COc1ccc(-c2c(-c3ccccc3)n(C)c3ccccc23)cc1,17,19%,-6%,4%,4%,-19%
O=C(c1ccc(C#CC2(O)CCCCC2)cc1)N1CCN(C(c2ccccc2)c2ccccc2)CC1,-58*,-15%[9.24 µM],117%,?,?,?
CC[n+]1c(C)ccc2ccccc21,·,·,16µM*,·,·,·
O=[N+]([O-])c1ccc(CS(=O)c2ccccc2)cc1 (centres undefined),12,10%,-2%,1%,-11%,-12%
CCOc1cc(C#N)ccc1OCc1ccc(OC)c(F)c1,·,·,20%,·,·,·
CCCCC(=O)NC(c1ccc([N+](=O)[O-])cc1)c1c(O)ccc2ccccc12 (centres undefined),-60*,?,-37%,16µM*,16µM*,21µM*
COc1ccc(CNC(=O)c2ccc(C3Nc4ccccc4S(=O)(=O)N3)cc2)cc1OC (centres undefined),·,·,-25%,·,·,·
NN/C(=C\[N+](=O)[O-])Nc1ccc(Cl)cc1,-15,-27%,35µM*,-17%,?,?
CCCCCC(=O)N(O)C1CC(=O)N(c2ccccc2)C1=O (centres undefined),-26,-24%,176%,-18%,3.3µM*,4.6µM*

# Assay outcomes from PubChem.
